Screens from PubChem BioAssay.
Most compounds without a hit are left out; they make up all but 4.3% or so of the library.
CHOP inh – inhibitors of CHOP induction in ER stress response | AID 2732 | CHO-K1 CHOP-promoter luciferase, tunicamycin-induced, 15-18 h | inhibition, % at 10 µM | 3.8% of 220,000 active;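 active means compounds that reduced the stress-induced luciferase reporter signal by more than about 70% of percent inhibition, limit read from the data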
CF NFkB inh – blocks PAF-induced NF-kB reporter in cystic fibrosis cells | inhibition, % at 5 µM | 0.86% of 360,000 active | KKLEB NF-kB-GFP reporter, GFP fluorescence overnight;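 active means at least 50% inhibition at 5 µM, scaled per plate between neutral and stimulator controls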;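 further: PAF is a Pseudomonas aeruginosa culture filtrate used as stimulus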
KKLEB tox – reduces viability of KKLEB cystic fibrosis airway cells; KKLEB CF airway cells viability, ATPlite luminescence, overnight; stronger effect = lower value; cells stimulated with P. aeruginosa culture filtrate; activity change (cytotoxicity), % at 5 µM; 0.36% of 360,000 active; AID 602141;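 active means corrected activity change at or below -50% at 5 µM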
Peg3 promoter – Peg3 promoter activity inhibition; inhibition, % at 20 µM; HeLa PEG-Prom luciferase reporter, luminescence, overnight; 1.7% of 360,000 active; AID 588405;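 active means inhibition of at least 50% at 20 µM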
HIF-2a block – inhibitors of HIF-2a | 786-0 RCC cells HIF-2a reporter, luciferase luminescence, overnight | inhibition, % at 18.8 µM | 0.72% of 360,000 active | AID 624352;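 active means inhibition of the luminescence signal of 40% or more relative to plate controls, in a single-dose primary screen at 18.75 µM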
TRPM1 prom inh – reduces MITF-dependent TRPM1 promoter luciferase signal; AID 488899; SK-MEL-5 TRPM1 promoter luciferase, 24 h; 0.83% of 330,000 active; inhibition, % at 12.5 µM;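 active means mean inhibition across replicates of 60% or more, whatever share of single replicates reaches that level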
Mdm2-MdmX confirm – confirmation of inhibitors of human Mdm2/MdmX interaction, set 2; shares compounds with HIF-2a block; SaOS-2 split-luciferase Mdm2/MdmX complementation, luminescence; inhibition, % at 8 µM; 99% of 740 active; AID 504601;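 active means mean inhibition of the luminescence signal across two replicates at or above 26 percent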
Target sequence (O15151 whole entry, looked up): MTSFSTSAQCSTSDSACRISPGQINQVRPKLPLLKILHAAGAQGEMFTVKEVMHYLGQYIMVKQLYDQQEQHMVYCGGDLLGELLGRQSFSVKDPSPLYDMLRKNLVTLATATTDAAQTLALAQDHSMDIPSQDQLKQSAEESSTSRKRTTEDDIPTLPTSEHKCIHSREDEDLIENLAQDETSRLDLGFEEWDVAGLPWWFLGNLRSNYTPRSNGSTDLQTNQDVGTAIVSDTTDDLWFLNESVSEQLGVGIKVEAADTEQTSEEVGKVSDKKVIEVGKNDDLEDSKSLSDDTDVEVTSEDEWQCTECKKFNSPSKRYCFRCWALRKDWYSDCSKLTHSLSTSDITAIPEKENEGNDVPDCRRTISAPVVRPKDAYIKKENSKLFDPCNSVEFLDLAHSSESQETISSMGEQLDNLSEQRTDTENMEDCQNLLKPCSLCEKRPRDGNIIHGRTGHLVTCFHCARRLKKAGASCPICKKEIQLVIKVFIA
Target sequence (Q00987 whole entry, looked up): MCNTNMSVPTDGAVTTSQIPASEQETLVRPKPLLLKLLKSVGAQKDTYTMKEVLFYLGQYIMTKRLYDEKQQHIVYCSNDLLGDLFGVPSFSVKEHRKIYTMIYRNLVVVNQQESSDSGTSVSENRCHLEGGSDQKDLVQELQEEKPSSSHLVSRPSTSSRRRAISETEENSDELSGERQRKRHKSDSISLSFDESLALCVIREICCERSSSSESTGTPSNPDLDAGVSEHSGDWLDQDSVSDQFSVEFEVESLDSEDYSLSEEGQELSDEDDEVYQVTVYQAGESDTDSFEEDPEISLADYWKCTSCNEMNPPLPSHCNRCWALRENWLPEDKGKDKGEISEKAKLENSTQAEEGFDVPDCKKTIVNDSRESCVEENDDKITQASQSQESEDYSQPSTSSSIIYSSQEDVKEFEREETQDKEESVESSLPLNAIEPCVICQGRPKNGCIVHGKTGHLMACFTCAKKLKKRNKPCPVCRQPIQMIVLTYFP
HIF-2a inh conf – HIF-2a inhibition, single concentration confirmation; 786-0 RCC cells, HIF-2a luciferase reporter luminescence, overnight; inhibition, % at 18.8 µM; shares compounds with HIF-2a block; AID 651580; 56% of 1,800 active;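 active means mean inhibition across four replicates of at least 40 percent at the single tested concentration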
HIF-1a counter – counter-screen for HIF-2a inhibitors: HIF-1a inhibition in MiaPaCa-2 cells; MiaPaCa-2 HIF-1a luciferase reporter, desferoxamine, overnight; inhibition, % at 18.8 µM; 72% of 1,800 active; shares compounds with HIF-2a block;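 active means mean inhibition of the reporter signal across four replicates at the single tested dose of 50% or more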
Large screens that a line does not name were inactive (follow-up assays come after a bar, where shown).

CCOc1ccc(C(=O)N[C@H](C(=O)Nc2cccc(S(=O)(=O)N3CCOCC3)c2)C(C)C)cc1	none (no result: CHOP inh)
CNC(=O)c1[nH]cnc1C(=O)Nc1cccc(Cl)c1	none (no result: CHOP inh)
COc1cccc(CN2CC(C(=O)NCCc3cn4cccnc4n3)CCC2=O)c1 (stereo not given)	none (no result: CHOP inh, TRPM1 prom inh)
CCc1csc(CCNC(=O)C2CCC(=O)N(Cc3cccc(C(F)(F)F)c3)C2)n1 (stereo not given)	none (no result: CHOP inh)
O=C(O)c1ccc(C=C(c2nc3ccccc3s2)c2nc3ccccc3s2)cc1	HIF-2a block 50.1 | HIF-2a inh conf 51.8 | HIF-1a counter 92.1
O=C(N/N=C/c1ccc(OC(F)F)cc1OC(F)F)c1ccc(Br)cc1	none
N#C/C(=C/c1cccc(O)c1)C(=O)NCc1ccc(Cl)cc1	HIF-2a block 77 (no result: CHOP inh) | HIF-2a inh conf inactive | HIF-1a counter inactive
CCCC(=O)N1CCN(c2ccc(NC(=O)c3ccc([N+](=O)[O-])o3)cc2)CC1	CF NFkB inh 90.4, KKLEB tox -63.2, Peg3 promoter 100.2, HIF-2a block 93.7, TRPM1 prom inh 89.5 | HIF-2a inh conf 64.0 | HIF-1a counter 97.3
CCc1ccc(NC(=O)c2cnn3ccccc23)cc1	HIF-2a block 50 | HIF-2a inh conf 68 | HIF-1a counter 75
CCOC(=O)SC1=N/C(=C\c2ccc(N(C)C)cc2)C(=O)S1	none
CCOP(=O)(OCC)C(Nc1ccccc1)c1ccc2c(c1)OCO2 (stereo not given)	none (no result: CHOP inh)
COc1ccccc1CNC(=O)Cn1cc(Br)ccc1=O	none (no result: CHOP inh)
CC1=CC(C)(C)Nc2ccc(OC(=O)CN3C(=O)c4cccc5cccc(c45)C3=O)cc21	HIF-2a block 74 | HIF-2a inh conf 89 | HIF-1a counter 72
C#CC(=O)N(c1ccc(OC)cc1OC)C(C(=O)NC1CCCC1)c1cccs1 (stereo not given)	CHOP inh 107, CF NFkB inh 94, KKLEB tox -93, Peg3 promoter 101, HIF-2a block 96, TRPM1 prom inh 101 | Mdm2-MdmX confirm 102 | HIF-2a inh conf 99 | HIF-1a counter 106
CC(C)NC(=O)NC(=O)COC(=O)Cc1c(F)cccc1Cl	none
COc1ccccc1-[n+]1c(C)cc(/C=C2\Sc3ccccc3N2C)cc1C	CHOP inh 82, Peg3 promoter 67, HIF-2a block 57, TRPM1 prom inh 93 | Mdm2-MdmX confirm 103
Cc1ccc(S(=O)(=O)Nc2ccccc2C(=O)N2CCCCCC2)cc1	none (no result: CHOP inh)
CCCn1ncc(CN2CCN(Cc3ccsc3)C(CCO)C2)c1C (stereo not given)	none
CCCNc1nc2nc3ccccn3c(=O)c2cc1C(=O)NCCN1CCOCC1	none (no result: CHOP inh)
O=C(Nc1ccc(N2CCN(C(=O)c3ccc(Cl)cc3)CC2)cc1)c1ccc([N+](=O)[O-])o1	CF NFkB inh 96.2, KKLEB tox -77.6, Peg3 promoter 104.0, HIF-2a block 97.3, TRPM1 prom inh 90.1 | HIF-2a inh conf 87.2 | HIF-1a counter 106.9
CCOC(=O)C(=O)NCc1ccc(/C=C2/N=C(C)C(C(=O)OCC)=C2O)o1	none
CCc1cc(C(=O)NC2CCCc3c2cnn3-c2ccc(F)cc2F)no1 (stereo not given)	none (no result: CHOP inh, TRPM1 prom inh)
COc1ccc2cc3c(N)nn(C(=O)Cc4c[nH]c5ccccc45)c3nc2c1	CHOP inh 78.8, CF NFkB inh 85.5, Peg3 promoter 106.1, HIF-2a block 50.3, TRPM1 prom inh 63.4 | Mdm2-MdmX confirm 102.5 | HIF-2a inh conf inactive | HIF-1a counter 101.9
CCOc1ccc(C(=S)N2CCCC2)c(OCC)c1	none (no result: CHOP inh)
Cc1nc(Oc2ccccc2)c2ccccc2n1	none
Cc1c(CCC(=O)O)c(=O)oc2cc3oc4c(c3cc12)CCCC4	HIF-2a block 74 | HIF-2a inh conf 83 | HIF-1a counter inactive
Nn1c(SCc2cc([N+](=O)[O-])cc3c2OCOC3)nnc1-c1cccnc1	none
Cc1ccc(S(=O)(=O)N2CCCC2CNC(=O)C(=O)Nc2ccc(F)cc2)cc1 (stereo not given)	none (no result: CHOP inh)
C=CCSC(=C(C#N)C#N)c1cc2c([nH]1)CCCC2	Peg3 promoter 94, HIF-2a block 66 | HIF-2a inh conf inactive | HIF-1a counter 106
Cc1ccc(NC(=S)/C(C#N)=C2/Nc3ccccc3S2)cc1	HIF-2a block 68 (no result: CHOP inh, TRPM1 prom inh) | HIF-2a inh conf inactive | HIF-1a counter 56
C(=N\Nc1nc2ccccc2s1)/c1ccccn1	CHOP inh 101 (no result: CF NFkB inh, KKLEB tox, Peg3 promoter, HIF-2a block, TRPM1 prom inh) | Mdm2-MdmX confirm 95
CN(C)c1ccc(-n2cccc2/C=C/[N+](=O)[O-])cc1	CHOP inh 92.0, Peg3 promoter 93.8, HIF-2a block 91.4, TRPM1 prom inh 66.2 | HIF-2a inh conf 89.2 | HIF-1a counter 105.9
CS(=O)(=O)c1nc(-c2ccccc2)cc(-c2ccccc2)c1C#N	CF NFkB inh 61, Peg3 promoter 101, HIF-2a block 76 | HIF-2a inh conf inactive | HIF-1a counter 106
COc1ccc(S(=O)(=O)N2CCOCC2)cc1C(=O)NCC(c1ccco1)N1CCCC1 (stereo not given)	none (no result: CHOP inh)
NNC(=O)c1cccc(COc2ccc3c(c2)CCC3)c1	HIF-2a block 68.4 | HIF-2a inh conf 52.5 | HIF-1a counter inactive
COc1cccc(-c2coc3cc4oc(=O)c(CCC(=O)O)c(C)c4cc23)c1	HIF-2a block 40 (no result: CHOP inh) | HIF-2a inh conf 57 | HIF-1a counter 51
CCN(CC)c1ccc(/C=N/NC(=O)c2cccc(S(=O)(=O)N3CCOCC3)c2)c(O)c1	TRPM1 prom inh 82 | Mdm2-MdmX confirm 91
Oc1ccc(C[C@H]2CN([C@@H](Cc3ccccc3)CN3CCCC3CN3C(=S)NC[C@@H]3Cc3ccccc3)C(=S)N2CCc2ccccc2)cc1 (stereo not given in full)	none (no result: CHOP inh, CF NFkB inh, KKLEB tox, Peg3 promoter, TRPM1 prom inh)
COc1cc(/C=C2\COC/C(=C\c3ccc(O)c(OC)c3)C2=O)ccc1O	CF NFkB inh 91, Peg3 promoter 101, HIF-2a block 93, TRPM1 prom inh 79 | Mdm2-MdmX confirm 103
Cc1ccc(C)c(-c2nc3cc(N)ccc3o2)c1	HIF-2a block 65 | HIF-2a inh conf 70 | HIF-1a counter inactive
Cc1ccc2c(c1)c1ccc3c(c1n2C)C(=O)C=CC3=O	CHOP inh 106, Peg3 promoter 107, HIF-2a block 79, TRPM1 prom inh 93 | Mdm2-MdmX confirm 102
CC(=O)C(Cc1ccccc1)NC(=O)COC(=O)c1ccc(-n2cnnn2)cc1 (stereo not given)	none (no result: CHOP inh)
Cc1ccc2[nH]c(O)c(N=Nc3ccccc3[N+](=O)[O-])c2c1	none (no result: CHOP inh)
OCC1NC[C@@H](O)C(O)[C@@H]1O (stereo not given in full)	none (no result: CF NFkB inh, KKLEB tox, Peg3 promoter, HIF-2a block, TRPM1 prom inh)
N#C/C(=C\c1ccc(Cl)c([N+](=O)[O-])c1)c1ccccn1	Peg3 promoter 93, HIF-2a block 43 | HIF-2a inh conf inactive | HIF-1a counter 95
CCN(c1ccccc1)S(=O)(=O)c1cc(NC(=O)Nc2ccccc2C#N)ccc1Cl	none
O=C1c2ccc(Cl)cc2S(=O)(=O)c2cccc(C(=O)N3CCC(Cc4ccccc4)CC3)c21	Peg3 promoter 91, HIF-2a block 50 (no result: CHOP inh) | HIF-2a inh conf inactive | HIF-1a counter 105
